# Laboratory results from publication PMC7862700, “An all-to-all approach to the identification of sequence-specific readers for epigenetic DNA modifications on cytosine”.
# Columns and labels:
# Test in all cases: DAPPL (digital affinity profiling via proximity ligation, sequencing); 10 mM Tris-HCl pH 7.5, 50 mM NaCl, 1 mM DTT, 4% glycerol, room temperature, 30 min; GST-TFs on glutathione beads, 16-mer random dsDNA library, 0.1% formaldehyde crosslink after washing; high values mean tight binding
# Conditions in all cases: protein: recombinant; tags: N-terminal GST; dsDNA, one strand shown
# ELK1 = target: T1, ELK1 (Homo sapiens, UniProt P19419 1-428)
# T1 sequence: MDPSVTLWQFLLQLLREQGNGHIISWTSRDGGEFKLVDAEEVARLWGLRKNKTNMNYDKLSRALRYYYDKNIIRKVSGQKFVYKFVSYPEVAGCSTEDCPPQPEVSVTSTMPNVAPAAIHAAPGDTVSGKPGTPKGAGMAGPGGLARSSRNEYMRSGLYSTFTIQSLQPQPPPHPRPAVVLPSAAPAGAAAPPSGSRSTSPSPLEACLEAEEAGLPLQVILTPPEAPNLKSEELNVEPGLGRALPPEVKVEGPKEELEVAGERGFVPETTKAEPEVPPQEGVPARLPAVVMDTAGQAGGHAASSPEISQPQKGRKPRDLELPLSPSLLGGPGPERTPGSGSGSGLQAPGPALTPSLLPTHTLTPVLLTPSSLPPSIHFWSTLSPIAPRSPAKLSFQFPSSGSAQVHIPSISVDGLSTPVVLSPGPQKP
# Method in brief: (§1)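 Human transcription factors fused to GST were expressed in yeast, captured on glutathione beads, given DNA barcodes and pooled with a GST-only negative control. Pools were incubated with 200 nmole of a 16-mer random double-stranded DNA library in Tris/NaCl/DTT/glycerol buffer at room temperature for 30 min. They were then washed, crosslinked with 0.1% formaldehyde, proximity-ligated (BsaI/T4 ligase, 1 h, 37 °C), PCR-amplified and sequenced on an Illumina NextSeq500. Binding signal is each 6-mer's read frequency for a factor divided by its frequency for the GST control.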
# GABPA = target: T2, GABPA (Homo sapiens, UniProt Q06546 1-454)
# T2 sequence: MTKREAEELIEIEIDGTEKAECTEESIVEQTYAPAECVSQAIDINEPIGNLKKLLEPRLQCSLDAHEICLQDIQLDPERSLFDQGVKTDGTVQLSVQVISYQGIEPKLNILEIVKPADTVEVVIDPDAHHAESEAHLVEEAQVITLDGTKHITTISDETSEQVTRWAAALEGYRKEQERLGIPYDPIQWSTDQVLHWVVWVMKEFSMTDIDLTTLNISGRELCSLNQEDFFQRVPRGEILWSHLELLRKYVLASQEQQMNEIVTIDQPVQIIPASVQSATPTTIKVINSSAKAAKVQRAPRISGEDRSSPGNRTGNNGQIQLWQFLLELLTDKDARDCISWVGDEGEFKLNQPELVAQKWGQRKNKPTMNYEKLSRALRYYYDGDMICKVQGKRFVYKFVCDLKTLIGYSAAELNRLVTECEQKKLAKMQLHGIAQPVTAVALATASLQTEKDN
# Method in brief: as §1
# ERG = target: T3, ERG (Homo sapiens, UniProt P11308 1-479)
# T3 sequence: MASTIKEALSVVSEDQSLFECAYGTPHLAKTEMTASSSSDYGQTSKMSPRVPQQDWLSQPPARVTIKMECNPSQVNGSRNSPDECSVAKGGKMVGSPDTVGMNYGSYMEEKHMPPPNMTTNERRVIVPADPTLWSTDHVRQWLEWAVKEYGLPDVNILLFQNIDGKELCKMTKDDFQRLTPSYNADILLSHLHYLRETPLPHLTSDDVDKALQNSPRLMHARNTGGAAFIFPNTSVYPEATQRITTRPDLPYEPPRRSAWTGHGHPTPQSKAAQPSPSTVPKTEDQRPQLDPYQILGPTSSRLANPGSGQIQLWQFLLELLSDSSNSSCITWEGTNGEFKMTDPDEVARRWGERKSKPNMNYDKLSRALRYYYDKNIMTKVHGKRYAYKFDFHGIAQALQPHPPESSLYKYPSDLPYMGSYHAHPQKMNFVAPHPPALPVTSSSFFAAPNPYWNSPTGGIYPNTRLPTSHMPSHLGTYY
# Method in brief: as §1
# ELF1 = ELF1 (Homo sapiens, UniProt P32519 1-619)
# ELF1, sequence (P32519 whole entry): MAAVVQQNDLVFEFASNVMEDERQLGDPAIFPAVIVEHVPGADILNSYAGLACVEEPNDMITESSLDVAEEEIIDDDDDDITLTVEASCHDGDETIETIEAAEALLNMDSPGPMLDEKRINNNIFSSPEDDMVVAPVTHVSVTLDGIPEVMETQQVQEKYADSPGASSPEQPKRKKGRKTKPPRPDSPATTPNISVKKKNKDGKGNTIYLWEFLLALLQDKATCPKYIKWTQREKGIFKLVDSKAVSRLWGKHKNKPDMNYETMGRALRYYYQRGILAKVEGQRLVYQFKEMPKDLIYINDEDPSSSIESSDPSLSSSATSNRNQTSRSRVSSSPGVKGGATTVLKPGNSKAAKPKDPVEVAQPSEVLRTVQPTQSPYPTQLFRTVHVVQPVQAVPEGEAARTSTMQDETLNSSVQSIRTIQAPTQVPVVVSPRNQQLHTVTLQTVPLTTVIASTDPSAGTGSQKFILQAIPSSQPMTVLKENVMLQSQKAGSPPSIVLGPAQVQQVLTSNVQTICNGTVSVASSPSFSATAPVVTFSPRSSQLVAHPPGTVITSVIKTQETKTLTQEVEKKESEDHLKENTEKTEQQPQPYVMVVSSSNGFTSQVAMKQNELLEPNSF
# Method in brief: as §1
# EHF = target: T4, EHF (Homo sapiens, UniProt Q9NZC4 1-300)
# T4 sequence: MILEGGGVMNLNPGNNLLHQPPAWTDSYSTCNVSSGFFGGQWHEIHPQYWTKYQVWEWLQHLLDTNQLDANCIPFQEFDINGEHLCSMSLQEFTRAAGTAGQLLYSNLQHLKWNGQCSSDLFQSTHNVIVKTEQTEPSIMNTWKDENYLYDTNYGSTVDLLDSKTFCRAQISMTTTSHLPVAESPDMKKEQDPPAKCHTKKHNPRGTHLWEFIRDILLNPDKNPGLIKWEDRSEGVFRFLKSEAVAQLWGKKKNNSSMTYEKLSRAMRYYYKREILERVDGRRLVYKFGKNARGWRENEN
# Method in brief: as §1
# SPIB = SPIB (Homo sapiens, UniProt Q01892 1-262)
# SPIB, sequence (Q01892 whole entry): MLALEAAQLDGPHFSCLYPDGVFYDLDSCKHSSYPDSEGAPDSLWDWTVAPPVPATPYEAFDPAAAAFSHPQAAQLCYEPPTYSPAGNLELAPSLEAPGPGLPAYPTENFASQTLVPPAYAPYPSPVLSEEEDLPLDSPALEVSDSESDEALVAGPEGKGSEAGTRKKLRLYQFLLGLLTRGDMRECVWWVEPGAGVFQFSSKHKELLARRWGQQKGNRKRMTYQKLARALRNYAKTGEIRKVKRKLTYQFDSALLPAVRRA
# Method in brief: as §1
# ELK3 = target: T5, ELK3 (Homo sapiens, UniProt P41970 1-407)
# T5 sequence: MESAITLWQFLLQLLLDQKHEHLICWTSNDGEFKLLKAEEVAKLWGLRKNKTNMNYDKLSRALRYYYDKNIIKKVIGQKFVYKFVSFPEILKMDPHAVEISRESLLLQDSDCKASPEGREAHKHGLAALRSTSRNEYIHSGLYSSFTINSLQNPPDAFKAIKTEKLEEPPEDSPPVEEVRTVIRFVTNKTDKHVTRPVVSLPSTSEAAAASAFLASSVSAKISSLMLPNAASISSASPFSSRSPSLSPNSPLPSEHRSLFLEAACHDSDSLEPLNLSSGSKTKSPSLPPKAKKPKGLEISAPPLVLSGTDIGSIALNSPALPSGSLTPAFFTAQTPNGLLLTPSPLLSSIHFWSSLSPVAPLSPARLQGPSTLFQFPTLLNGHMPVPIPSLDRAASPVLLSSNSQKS
# Method in brief: as §1
# ELF4 = ELF4 (Homo sapiens, UniProt Q99607 1-663)
# ELF4, sequence (Q99607 whole entry): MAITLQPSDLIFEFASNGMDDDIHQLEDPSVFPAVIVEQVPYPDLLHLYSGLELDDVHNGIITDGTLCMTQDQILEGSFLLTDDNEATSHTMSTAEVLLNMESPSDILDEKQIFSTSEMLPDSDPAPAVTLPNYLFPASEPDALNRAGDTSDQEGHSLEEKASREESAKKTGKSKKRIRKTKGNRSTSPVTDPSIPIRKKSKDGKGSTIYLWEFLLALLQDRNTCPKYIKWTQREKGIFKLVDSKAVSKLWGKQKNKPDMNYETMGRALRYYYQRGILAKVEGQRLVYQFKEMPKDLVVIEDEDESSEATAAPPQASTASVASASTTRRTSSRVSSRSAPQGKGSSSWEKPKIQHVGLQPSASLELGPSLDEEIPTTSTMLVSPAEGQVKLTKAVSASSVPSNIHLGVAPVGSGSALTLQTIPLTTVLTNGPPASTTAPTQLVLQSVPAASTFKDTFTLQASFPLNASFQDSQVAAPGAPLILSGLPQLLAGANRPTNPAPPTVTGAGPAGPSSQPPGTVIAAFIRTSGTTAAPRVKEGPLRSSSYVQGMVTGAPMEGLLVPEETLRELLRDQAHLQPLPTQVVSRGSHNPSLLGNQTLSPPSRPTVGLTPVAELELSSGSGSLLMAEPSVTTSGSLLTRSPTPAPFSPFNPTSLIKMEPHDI
# Method in brief: as §1
# ELK4 = target: T6, ELK4 (Homo sapiens, UniProt P28324-2 1-405)
# T6 sequence: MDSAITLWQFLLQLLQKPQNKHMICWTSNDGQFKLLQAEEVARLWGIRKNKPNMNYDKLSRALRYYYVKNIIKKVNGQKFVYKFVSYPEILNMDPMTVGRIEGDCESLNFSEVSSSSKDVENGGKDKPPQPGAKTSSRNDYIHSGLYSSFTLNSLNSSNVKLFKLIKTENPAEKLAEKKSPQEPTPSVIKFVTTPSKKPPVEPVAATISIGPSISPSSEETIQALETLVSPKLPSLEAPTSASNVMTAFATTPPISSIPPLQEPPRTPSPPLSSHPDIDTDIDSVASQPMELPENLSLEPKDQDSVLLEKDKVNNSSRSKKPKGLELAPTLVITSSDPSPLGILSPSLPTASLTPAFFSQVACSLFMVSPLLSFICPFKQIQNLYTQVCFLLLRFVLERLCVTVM
# Method in brief: as §1
# ETV2 = target: T7, ETV2 (Homo sapiens, UniProt O00321 1-342)
# T7 sequence: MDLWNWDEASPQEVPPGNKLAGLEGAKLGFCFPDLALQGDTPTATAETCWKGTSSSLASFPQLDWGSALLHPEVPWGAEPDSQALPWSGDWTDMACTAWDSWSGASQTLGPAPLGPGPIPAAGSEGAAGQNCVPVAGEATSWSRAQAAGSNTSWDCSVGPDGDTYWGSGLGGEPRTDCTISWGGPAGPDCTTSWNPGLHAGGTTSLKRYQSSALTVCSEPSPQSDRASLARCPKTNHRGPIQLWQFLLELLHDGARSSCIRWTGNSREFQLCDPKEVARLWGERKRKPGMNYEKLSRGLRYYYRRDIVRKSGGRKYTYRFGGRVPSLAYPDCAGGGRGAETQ
# Method in brief: as §1
# ELF3 = target: T8, ELF3 (Homo sapiens, UniProt P78545 1-371)
# T8 sequence: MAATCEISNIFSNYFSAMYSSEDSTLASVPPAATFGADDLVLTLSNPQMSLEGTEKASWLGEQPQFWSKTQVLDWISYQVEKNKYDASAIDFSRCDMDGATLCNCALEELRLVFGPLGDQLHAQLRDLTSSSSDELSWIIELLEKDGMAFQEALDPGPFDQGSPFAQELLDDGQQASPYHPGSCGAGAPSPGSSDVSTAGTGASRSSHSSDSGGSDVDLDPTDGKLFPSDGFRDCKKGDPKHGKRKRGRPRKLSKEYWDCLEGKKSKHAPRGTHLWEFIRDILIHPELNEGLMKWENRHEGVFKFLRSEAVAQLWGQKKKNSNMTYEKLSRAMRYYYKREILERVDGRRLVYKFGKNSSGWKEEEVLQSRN
# Method in brief: as §1
# ETV1 = ETV1 (Homo sapiens, UniProt P50549 1-477)
# ETV1, sequence (P50549 whole entry): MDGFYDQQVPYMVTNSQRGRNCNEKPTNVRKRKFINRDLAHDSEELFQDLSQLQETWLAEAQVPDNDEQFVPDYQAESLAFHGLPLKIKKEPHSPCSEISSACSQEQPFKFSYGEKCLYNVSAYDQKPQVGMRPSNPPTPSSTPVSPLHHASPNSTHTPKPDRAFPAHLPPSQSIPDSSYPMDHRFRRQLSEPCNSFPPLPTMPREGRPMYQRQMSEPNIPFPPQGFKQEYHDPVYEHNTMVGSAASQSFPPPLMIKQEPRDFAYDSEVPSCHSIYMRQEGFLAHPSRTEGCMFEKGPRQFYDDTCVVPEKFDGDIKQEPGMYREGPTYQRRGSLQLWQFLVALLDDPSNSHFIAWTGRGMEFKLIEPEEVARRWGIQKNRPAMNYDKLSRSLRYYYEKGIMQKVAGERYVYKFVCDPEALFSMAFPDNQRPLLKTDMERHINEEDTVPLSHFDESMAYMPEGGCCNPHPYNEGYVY
# Method in brief: as §1
# ERF = target: T9, ERF (Homo sapiens, UniProt P50548 1-548)
# T9 sequence: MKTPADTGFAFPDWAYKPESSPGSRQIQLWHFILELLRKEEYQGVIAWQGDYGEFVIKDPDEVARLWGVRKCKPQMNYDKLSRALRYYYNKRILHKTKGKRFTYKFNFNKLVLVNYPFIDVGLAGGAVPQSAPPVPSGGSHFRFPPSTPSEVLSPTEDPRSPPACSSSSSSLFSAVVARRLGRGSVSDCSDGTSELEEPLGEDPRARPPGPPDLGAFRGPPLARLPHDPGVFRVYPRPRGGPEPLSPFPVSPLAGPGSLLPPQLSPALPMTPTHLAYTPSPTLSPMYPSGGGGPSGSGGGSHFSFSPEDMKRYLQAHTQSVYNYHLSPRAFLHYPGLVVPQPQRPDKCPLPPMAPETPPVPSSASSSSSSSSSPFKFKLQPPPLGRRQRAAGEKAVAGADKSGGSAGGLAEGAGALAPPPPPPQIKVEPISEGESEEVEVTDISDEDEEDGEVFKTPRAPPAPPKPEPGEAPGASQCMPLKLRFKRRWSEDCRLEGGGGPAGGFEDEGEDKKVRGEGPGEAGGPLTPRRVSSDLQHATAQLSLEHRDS
# Method in brief: as §1
# ETV3L = target: T10, ETV3L (Homo sapiens, UniProt Q6ZN32 1-361)
# T10 sequence: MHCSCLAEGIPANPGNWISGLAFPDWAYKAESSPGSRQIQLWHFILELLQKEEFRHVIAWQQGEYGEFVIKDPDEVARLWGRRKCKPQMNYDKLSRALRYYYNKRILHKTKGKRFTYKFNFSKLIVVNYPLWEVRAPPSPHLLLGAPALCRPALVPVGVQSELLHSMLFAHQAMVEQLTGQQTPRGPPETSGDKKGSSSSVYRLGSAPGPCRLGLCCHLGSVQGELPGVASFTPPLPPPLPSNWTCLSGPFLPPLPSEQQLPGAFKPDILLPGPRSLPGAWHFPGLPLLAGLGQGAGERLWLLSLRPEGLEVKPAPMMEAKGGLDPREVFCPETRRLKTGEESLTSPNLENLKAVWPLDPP
# Method in brief: as §1
# ETS2 = target: T11, ETS2 (Homo sapiens, UniProt P15036 1-469)
# T11 sequence: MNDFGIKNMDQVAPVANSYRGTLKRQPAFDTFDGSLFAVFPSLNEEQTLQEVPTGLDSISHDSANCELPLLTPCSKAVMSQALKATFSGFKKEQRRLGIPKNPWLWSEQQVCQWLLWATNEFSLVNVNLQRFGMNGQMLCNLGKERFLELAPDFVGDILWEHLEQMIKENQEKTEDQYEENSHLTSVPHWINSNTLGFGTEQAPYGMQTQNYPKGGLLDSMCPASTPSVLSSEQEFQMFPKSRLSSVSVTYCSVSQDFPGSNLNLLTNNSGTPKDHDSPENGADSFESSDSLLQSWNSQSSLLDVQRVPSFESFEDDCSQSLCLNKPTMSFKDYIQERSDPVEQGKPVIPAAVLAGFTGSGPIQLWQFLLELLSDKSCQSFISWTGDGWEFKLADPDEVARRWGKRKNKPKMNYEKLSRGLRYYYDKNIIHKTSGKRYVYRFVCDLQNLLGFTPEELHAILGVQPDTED
# Method in brief: as §1
# ETV7 = target: T12, ETV7 (Homo sapiens, UniProt Q9Y603 1-341)
# T12 sequence: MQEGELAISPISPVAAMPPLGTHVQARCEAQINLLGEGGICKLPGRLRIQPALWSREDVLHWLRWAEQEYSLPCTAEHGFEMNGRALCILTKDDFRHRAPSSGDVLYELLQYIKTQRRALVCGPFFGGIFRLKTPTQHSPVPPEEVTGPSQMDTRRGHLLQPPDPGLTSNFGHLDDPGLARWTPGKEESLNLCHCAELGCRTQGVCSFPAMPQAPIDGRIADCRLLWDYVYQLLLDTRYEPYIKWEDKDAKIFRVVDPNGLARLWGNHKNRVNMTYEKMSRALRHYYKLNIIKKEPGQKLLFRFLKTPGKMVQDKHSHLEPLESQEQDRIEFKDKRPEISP
# Method in brief: as §1
# ETV3 = target: T13, ETV3 (Homo sapiens, UniProt P41162-2 1-143)
# T13 sequence: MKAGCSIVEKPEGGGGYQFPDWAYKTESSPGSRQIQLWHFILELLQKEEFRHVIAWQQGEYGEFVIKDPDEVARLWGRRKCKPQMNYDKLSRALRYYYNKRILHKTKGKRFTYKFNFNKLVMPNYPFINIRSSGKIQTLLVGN
# Method in brief: as §1
# ETV6 = ETV6 (Homo sapiens, UniProt P41212 1-452)
# ETV6, sequence (P41212 whole entry): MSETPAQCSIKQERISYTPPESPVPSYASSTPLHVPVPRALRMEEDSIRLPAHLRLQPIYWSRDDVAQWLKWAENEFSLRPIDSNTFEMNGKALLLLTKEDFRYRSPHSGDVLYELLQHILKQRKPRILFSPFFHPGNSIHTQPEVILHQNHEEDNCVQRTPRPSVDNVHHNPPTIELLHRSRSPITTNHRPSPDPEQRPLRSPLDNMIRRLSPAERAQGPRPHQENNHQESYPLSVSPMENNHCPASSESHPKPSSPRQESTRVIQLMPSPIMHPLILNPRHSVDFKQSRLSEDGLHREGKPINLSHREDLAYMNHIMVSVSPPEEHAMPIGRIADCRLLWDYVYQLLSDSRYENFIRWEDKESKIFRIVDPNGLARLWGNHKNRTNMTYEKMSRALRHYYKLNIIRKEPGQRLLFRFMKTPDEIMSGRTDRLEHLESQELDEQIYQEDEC
# Method in brief: as §1
sequence,measurement,setting,value
GGACTT,binding signal,ELK1,"1.24 fold enrichment (6-mer frequency, TF over GST control)"
same,binding signal,GABPA,"1.16 fold enrichment (6-mer frequency, TF over GST control)"
same,binding signal,ERG,"1.17 fold enrichment (6-mer frequency, TF over GST control)"
same,binding signal,ELF1,"1.16 fold enrichment (6-mer frequency, TF over GST control)"
same,binding signal,EHF,"1.11 fold enrichment (6-mer frequency, TF over GST control)"
same,binding signal,SPIB,"1.11 fold enrichment (6-mer frequency, TF over GST control)"
same,binding signal,ELK3,"1.11 fold enrichment (6-mer frequency, TF over GST control)"
same,binding signal,ELF4,"1.09 fold enrichment (6-mer frequency, TF over GST control)"
same,binding signal,ELK4,"1.08 fold enrichment (6-mer frequency, TF over GST control)"
same,binding signal,ETV2,"1.19 fold enrichment (6-mer frequency, TF over GST control)"
same,binding signal,ELF3,"1.06 fold enrichment (6-mer frequency, TF over GST control)"
same,binding signal,ETV1,"1.22 fold enrichment (6-mer frequency, TF over GST control)"
same,binding signal,ERF,"1.01 fold enrichment (6-mer frequency, TF over GST control)"
same,binding signal,ETV3L,"1.1 fold enrichment (6-mer frequency, TF over GST control)"
same,binding signal,ETS2,"1.13 fold enrichment (6-mer frequency, TF over GST control)"
same,binding signal,ETV7,"1.13 fold enrichment (6-mer frequency, TF over GST control)"
same,binding signal,ETV3,"1.27 fold enrichment (6-mer frequency, TF over GST control)"
same,binding signal,ETV6,"1.13 fold enrichment (6-mer frequency, TF over GST control)"
